Measurements reported in PubChem BioAssay (Tox21).
Results filed as inconclusive are left out. A call without a number means that no potency is given here. Active and inactive are the calls of the source. The call rests on the fitted dose curve; in most records, active means well fitted cell-killing curve with a large enough effect in the repeat runs; inconclusive means weak or mixed curves, or effect the other way; inactive means no such curve, though single readings can be large or run the other way. Where a SMILES comes first, the peptide text is derived from it.

Assay: Caspase-3/7 induction in CHO-K1 cells by small molecules, qHTS cell viability counter screen (AID 1346979); further: nearly all actives have a fitted effect of over 35% in size
Details: CellTiter-Fluor fluorescence, 17 h; series mostly up to 92.4 µM
Excerpt: National Center for Advancing Translational Sciences [NCATS]
NIH Chemical Genomics Center [NCGC]
U.S. Environmental Protection Agency [EPA]
National Institutes of Environmental Health Sciences [NIEHS]
National Toxicology Program [NTP]
U.S. Food and Drug Administration [FDA]
Apoptosis is a process of programmed cell death and plays a central role in the development of multicellular organisms. It is a highly regulated process and induces cell death by activating caspases, which are the members of cysteine aspartic acid-specific protease (caspase) family. Caspases involved in apoptosis are classified by their mechanism of action as initiator caspases (caspase-2, -8, -9 and -10) and executioner caspases (caspase-3, -6, and -7). Inhibition of apoptosis results in number of cancers, autoimmune diseases, inflammatory diseases and viral infection. To identify small molecule compounds that induce apoptosis, a homogeneous, luminescent Caspase-Glo 3/7 assay was used. Wild type CHO-K1 cells were used to screen Tox21 libraries for identifying caspase-3/7 activity inducers. Also cytotoxicity of the compounds was tested in parallel by measuring the cell viability using CellTiter-Fluor assay system in the same wells.
Tox21 Assay Protocol Summary:
CHO-K1 cells were dispensed at 1,500 per well in 5uL of culture medium into white solid bottom 1536-well plates (Corning Life Sciences, Corning, NY) using a Multidrop Combi (Thermo Scientific, Waltham, MA) dispenser. The assay plates were incubated at 37 C and 5% CO2 for 5hr, and then 23nL of compounds dissolved in DMSO and positive control were transferred using a Pintool station (Wako, San Diego, CA). The assay plates were incubated at 37C and 5% CO2 for 17hr. For cytotoxicity read, after 16hr incubation at 37C, 1uL CellTiter-Fluor reagent (Promega Corporation, Madison, WI) was added to each well of the assay plates using Flying Reagent Dispenser (FRD, Aurora Discovery, San Diego, CA). After 1hr incubation at 37C and 5% CO2, the fluorescence signal was quantified using a ViewLux plate reader (PerkinElmer, Shelton, CT).

Structure (SMILES) | Potency | activity change, negative = cytotoxicity
CC(C)c1ccc(C=O)cc1 | inactive | 
CC(C)OC(=O)CCC(=O)OC(C)C | inactive | 
c1ccc2c(CC3=NCCN3)cccc2c1 | inactive | 
CCCCSCCCC | inactive | 
OCC(O)CN1CCN(c2ccccc2)CC1 (stereo not given) | inactive | 
CCO[Si](CC)(OCC)OCC | inactive | 
O=C(O)c1cc2ccccc2nc1C(=O)O | inactive | 
COc1nc(N)nc2nc[nH]c12 | inactive | 
O=C(NCN1CCOCC1)c1cnccn1 | inactive | 
OCC1(CO)COCOC1 | inactive | 
Nc1nc(-c2ccccc2)c(Br)c(=O)[nH]1 | inactive | 
COC(=O)CCCCC(CCSS/C(CCO)=C(\C)N(C=O)Cc1cnc(C)nc1N)SC(C)=O (stereo not given) | inactive | 
CC(=O)OC1CCCCC1C(C)(C)C (stereo not given) | inactive | 
O=C1c2ccccc2C(=O)c2cc(Cl)ccc21 |  | 9.78% [at 8.39 µM] (inactive)
CCCC(=O)OC/C=C(\C)CCC=C(C)C | inactive | 
CCC(C)C(=O)OCCc1ccccc1 (stereo not given) | inactive | 
CCC(=O)CC | inactive | 
CN(C)CCCCl | inactive | 
Cc1cc(-c2ccccc2)nnc1NCCN1CCOCC1 | inactive | 
CC(C)[C@H]1CC[C@H](C)C[C@@H]1O | inactive | 

Structure (SMILES) | Potency | activity change, negative = cytotoxicity
C/C(CC(C)C)=N\O | inactive | 
CCC/C=C(\C=O)CC | inactive | 
CC/C=C\CCOC(=O)c1ccccc1O | inactive | 
CCC(C)C(C)=O (stereo not given) | inactive | 
CCC(=O)Oc1ccc2c(c1)CC[C@@H]1[C@@H]2CC[C@@]2(C)[C@H]1C[C@@H](OC(=O)CC)[C@@H]2OC(=O)CC | inactive | 
CC(=O)N[C@@H](CO)C(=O)N[C@@H](CC(=O)O)C(=O)N[C@@H](CCCCN)C(=O)N1CCC[C@H]1C(=O)O (Ac-SDKP-OH) | inactive | 
CC1CC(=O)CC(C)(C)C1 (stereo not given) | inactive | 
CSc1cnccn1 | inactive | 
CC(=O)CC(=O)Nc1ccc(C)cc1C | inactive | 
Cc1cccc(Cl)c1 | inactive | 
CCCCCCCCCCCCCCC(=O)NC(CO)CCCCCCCCCCCCCC (stereo not given) | inactive | 
CC1(C)Cc2cccc(N)c2O1 | inactive | 
COC(=O)CCCCC(=O)O | inactive | 
CCO | inactive | 
COc1cc2c(cc1OC)C(=O)C(CC1CCN(Cc3ccccc3)CC1)C2 (stereo not given) | inactive | 
CN(C)C(C)(C)CO | inactive | 
CCCC(=O)OCCC(C)CCC=C(C)C (stereo not given) | inactive | 
C=CCCCCCCCC | inactive | 
CCCCCCCCCOC(=O)c1ccccc1C(=O)OCCCCCCCCC | inactive | 
CCN(CC)CCN | inactive | 
